High-throughput results: PubChem BioAssay, The Scripps Research Institute Molecular Screening Center
In the library only some 0.84% were active in any assay of this set; here they are far more common.
PPARg SRC-1 ag: agonists of human PPARgamma SRC-1 coactivator recruitment; activation, % at 8 µM; 200,000 tested, 0.41% active; P37231; PPARgamma-SRC-1 coactivator recruitment biochemical assay; in the data active means activation above about 19%
Target sequence (P37231 whole entry, looked up): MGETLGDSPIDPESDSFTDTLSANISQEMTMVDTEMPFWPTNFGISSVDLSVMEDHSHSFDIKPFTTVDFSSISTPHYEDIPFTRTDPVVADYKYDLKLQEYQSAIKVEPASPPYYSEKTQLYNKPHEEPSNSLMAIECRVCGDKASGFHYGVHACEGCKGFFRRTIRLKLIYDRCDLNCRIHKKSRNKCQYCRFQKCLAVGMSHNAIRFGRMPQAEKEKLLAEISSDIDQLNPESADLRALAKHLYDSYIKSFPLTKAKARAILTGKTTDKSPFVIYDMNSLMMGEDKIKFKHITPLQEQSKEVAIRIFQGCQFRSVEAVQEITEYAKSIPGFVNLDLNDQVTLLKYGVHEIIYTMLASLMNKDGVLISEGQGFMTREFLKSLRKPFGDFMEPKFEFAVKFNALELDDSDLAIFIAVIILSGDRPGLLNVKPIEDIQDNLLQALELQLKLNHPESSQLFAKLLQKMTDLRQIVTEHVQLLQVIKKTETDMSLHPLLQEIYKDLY
SRC3 TRFRET art: counter-screen for PPARgamma SRC-3 recruitment agonists: TR-FRET artefact. PPARgamma/SRC-3 format; hits give high values. TR-FRET ratio at 8 µM. 99,000 tested, 0.39% active. AID 1048
PPARg SRC3 recr: PPARgamma-driven SRC-3 recruitment agonism; AID 731; activation, % at 8 µM; 200,000 tested, 0.26% active; P37231; biochemical PPARgamma/SRC-3 coactivator recruitment assay; in the data active means activation above about 23%
SRC1 TRFRET art: flags TR-FRET format artefacts in PPARgamma SRC-1 recruitment agonist screen; TR-FRET detection artefact counter-screen, emission ratio; hits give high values; TR-FRET ratio at 8 µM; 99,000 tested, 0.34% active; AID 1051; in the data active means TR-FRET ratio above about 2300
PPARg SRC-2 ag: PPARgamma-driven SRC-2 recruitment agonism | 200,000 tested, 0.34% active | P37231 | activation, % at 8 µM | PPARgamma LBD-SRC-2 recruitment, biochemical; in the data active means activation above about 22%
TR-FRET SRC-2 ct: counter-screen for PPARgamma SRC-2 recruitment agonists: TR-FRET artefact; hits give high values; TR-FRET ratio at 8 µM; 200,000 tested, 0.4% active
Of the large screens only hits and unclear results are named; the others gave an inactive call. Unless noted, no stated cut-off is given here; in the data, active means TR-FRET ratio above about 2000; inactive means the rest.

N#Cc1c(-c2ccccc2)cc(-c2ccccc2)nc1Br	SRC3 TRFRET art 2095
C/C(=N\Nc1nc2ccccc2s1)c1ccc(Br)s1	PPARg SRC-1 ag 23
Cc1nn2c(nc1=O)NNC2(C)C(C)(C)C (stereo unspecified)	none
O=c1cnnc(SCc2ccc([N+](=O)[O-])cc2)[nH]1	PPARg SRC-1 ag 79, PPARg SRC3 recr 73, PPARg SRC-2 ag 45
CCOC12NC(=O)CC(=O)N1C(c1ccccc1)=CS2 (stereo unspecified)	SRC3 TRFRET art 2220
Cc1cc(NC(=O)CSc2nncc(=O)n2N)no1	none
Cc1cc2cc(CNC(=S)Nc3ccc(OC(F)F)cc3)ccc2n1C	SRC3 TRFRET art 2435, TR-FRET SRC-2 ct 2063
COc1cccc(-c2nnc3sc(-c4ccccc4)nn23)c1	none
O=C(C1=C[C@@H](c2ccc(C(F)(F)F)cc2)C[C@@H](OCCCCO)O1)N1CCN(Cc2ccc3c(c2)OCO3)CC1	PPARg SRC3 recr 31.6
Cc1ccc(C)c(N2CCN(C(=O)CCn3c(=S)[nH]c4cc5c(cc4c3=O)OCO5)CC2)c1	none (no result: SRC3 TRFRET art, SRC1 TRFRET art)
O=C(C1=C(O)C(=O)N(CC2CCCO2)C1c1cccnc1)c1ccco1 (stereo unspecified)	none (no result: SRC3 TRFRET art, SRC1 TRFRET art)
CCOC(=O)c1ccc(NC(=O)CCc2nc(-c3ccc(C)cc3)no2)cc1	PPARg SRC-2 ag 34.8, TR-FRET SRC-2 ct 2077 (no result: SRC3 TRFRET art, SRC1 TRFRET art)
COc1ccccc1C(=O)Nc1cccc(-c2cn3ccsc3n2)c1	PPARg SRC3 recr 27.6 (no result: SRC3 TRFRET art, SRC1 TRFRET art)
CC(C)c1ccccc1-n1c(SCC(=O)c2ccc3c(c2)NC(=O)CO3)nc2ccccc2c1=O	SRC3 TRFRET art 2760, SRC1 TRFRET art 2916, TR-FRET SRC-2 ct 2160
CN(C)NC(=O)C12CCC(C)(C(=O)O1)C2(C)C (stereo unspecified)	none
CCN1C(=O)S/C(=C/c2ccc(Sc3nc4ccccc4[nH]3)o2)C1=O	none
Cc1cccc(NC(=O)C2CCN(S(=O)(=O)c3c(C)[nH]c(=O)[nH]c3=O)CC2)c1	TR-FRET SRC-2 ct 1997
CC(=O)N1CC(=O)N=C1SCC(=O)Nc1nc(-c2ccccc2)c(-c2ccccc2)s1	SRC1 TRFRET art 2356
O=C(COC(=O)c1cccc(NS(=O)(=O)/C=C/c2ccccc2)c1)Nc1ccccc1OC(F)F	none
COc1ccc(Cl)cc1C(=O)Nc1cccc(-c2ccc3nncn3n2)c1	none
N#Cc1cnn(-c2nc(SCc3ccccc3)nc3sc4c(c23)CCCC4)c1N	TR-FRET SRC-2 ct 2441 (no result: SRC3 TRFRET art, SRC1 TRFRET art)
COc1cccc(CN(C)C(=O)Nc2cccc(C(F)(F)F)c2)c1OC	none
CCOCCCNC(=O)C(NC(=O)c1ccc(NC(C)=O)cc1)c1ccc(OC)cc1 (stereo unspecified)	none
c1ccc(-c2nnsc2-c2ncc[nH]2)cc1	none
COC(=O)CSc1nc(C)c(C(=O)Nc2ccccc2C)c(-c2ccc(Cl)cc2)c1C#N	SRC3 TRFRET art 2162
Cc1nc(N2CCN(S(=O)(=O)c3ccc(F)cc3)CC2)c2c(-c3cccs3)csc2n1	SRC3 TRFRET art 2853, SRC1 TRFRET art 3173, TR-FRET SRC-2 ct 2641
CCN(C(=O)c1cccs1)c1nc(-c2ccc(OC)cc2)cs1	SRC3 TRFRET art 2437
Cc1ccc(NC(=O)CN(C)C(=S)NC2CC2)cc1	PPARg SRC-1 ag 26
Cc1cc(C)c(S(=O)(=O)Nc2c(C)[nH]c(=O)[nH]c2=O)c(C)c1	none (no result: SRC3 TRFRET art, SRC1 TRFRET art)
CCN(CC(=O)Nc1ccccc1OC)CC(=O)Nc1sccc1C#N	none
N#Cc1ccccc1CSc1nc2ncc(Br)cc2[nH]1	none
Cc1ccc2nc(-c3cccnc3SCC(=O)N3c4ccccc4CC3C)[nH]c2c1 (stereo unspecified)	TR-FRET SRC-2 ct 2147 (no result: SRC3 TRFRET art, SRC1 TRFRET art)
Cc1cc2ccccc2n1CCNC(=O)c1ccccc1	none (no result: SRC3 TRFRET art, SRC1 TRFRET art)
O=c1[nH]c2sc3c(c2c(=O)n1Cc1ccccc1)CCC3	none (no result: SRC3 TRFRET art, SRC1 TRFRET art)
CN(C)c1ccc(/C=C/c2cc[n+](C)cc2)cc1	none (no result: SRC3 TRFRET art, SRC1 TRFRET art)
CCCCNC(=O)CSc1nc2ccccc2n1S(=O)(=O)c1ccc(Cl)cc1	none
O=C(NCc1ccc2c(c1)OCO2)Nc1ccc2nsnc2c1	PPARg SRC-2 ag 67, TR-FRET SRC-2 ct 2378
COc1ccc(CC(=O)NCc2nnc(SCC(=O)Nc3cccc(F)c3)n2C)cc1	PPARg SRC-2 ag 38.2
Cc1ccccc1NC(=O)c1c(C)nc(SCC(=O)OCc2ccccc2)c(C#N)c1-c1ccc(F)cc1	none
CC(=O)Nc1ccc(C(=O)Nc2ccc(S(=O)(=O)N3CCCC3)cc2)cc1	none
COc1cc2cc(C(c3nnnn3C3CCCCC3)N(C)C3CCCCC3)c(=O)[nH]c2cc1OC (stereo unspecified)	none
CCN(CC)S(=O)(=O)c1cc(NC(=O)c2ccc(Br)s2)ccc1C	SRC1 TRFRET art 2789
CC(Cc1n[nH]c(=S)o1)c1ccccc1 (stereo unspecified)	none
CC1CN(CC(=O)Nc2cc(S(=O)(=O)N3CCCC3)ccc2Cl)CC(C)O1 (stereo unspecified)	TR-FRET SRC-2 ct 2051
COc1ccc(-c2[nH]c3ccccc3c2SCCNC(=O)c2ccccc2)cc1	SRC3 TRFRET art 2781, PPARg SRC-2 ag 24
Cc1ccc(-n2c(=S)[nH]c3sc4c(c3c2=O)CCC4)cc1	SRC3 TRFRET art 2074
CCc1ccc2nc(N3C(=O)C(O)=C(C(=O)c4ccco4)C3c3cccs3)sc2c1 (stereo unspecified)	PPARg SRC-1 ag 29.1, PPARg SRC3 recr 27.9, PPARg SRC-2 ag 36.1, TR-FRET SRC-2 ct 2282 (no result: SRC3 TRFRET art, SRC1 TRFRET art)
CCc1cccc(NC(=O)C2CCCN(S(=O)(=O)c3c(C)[nH]c(=O)[nH]c3=O)C2)c1 (stereo unspecified)	none (no result: SRC3 TRFRET art, SRC1 TRFRET art)
O=C1CC(c2cc([N+](=O)[O-])ccc2Cl)c2c(ccc3ccccc23)N1 (stereo unspecified)	none
COc1ccc(-c2ccc(C#N)c(SCC(=O)OCc3ccccc3)n2)cc1OC	TR-FRET SRC-2 ct 2143 (no result: SRC3 TRFRET art, SRC1 TRFRET art)
O=C(CSc1nc2ccccc2c(=O)n1-c1ccc(F)cc1)Nc1cc(S(=O)(=O)N2CCOCC2)ccc1Cl	TR-FRET SRC-2 ct 2011
CNC(=S)NNC(=O)c1cn(C)nc1C	none
O=S(=O)(c1ccccc1)c1cnn2c(C(F)(F)F)cc(-c3ccccc3)nc12	none (no result: SRC3 TRFRET art, SRC1 TRFRET art)
CCC(CC)C(=O)Nc1nnc(-c2cccs2)s1	none (no result: SRC3 TRFRET art, SRC1 TRFRET art)
COc1ccc2c(-c3ccccc3)cc(SCC(=O)NC(N)=O)nc2c1	SRC3 TRFRET art 4477, PPARg SRC3 recr 32.6
Clc1ccc(-c2nnc3sc(-c4ccc(Br)o4)nn23)cc1	PPARg SRC3 recr 28 (no result: SRC3 TRFRET art, SRC1 TRFRET art)
CC(=O)c1sc(Nc2ccc(C)cc2)nc1C	none
N#Cc1ccccc1Sc1ccccc1C(=O)OCC(N)=O	none
CC(C)(C)C1CCC(=NNC(=O)C(=O)NC2CCCCC2)CC1 (stereo unspecified)	none
Cc1ccc(S(=O)(=O)N2CCCN(S(=O)(=O)c3ccc4c(c3)OCCO4)CC2)cc1	none (no result: SRC3 TRFRET art, SRC1 TRFRET art)
CCOC(=O)c1ccc(Oc2ccc(C(F)(F)F)cn2)cc1	none
Cc1cc2cc(CNC(=O)Nc3ccc(Cl)c(Cl)c3)ccc2n1C	SRC1 TRFRET art 2614
